From PubChem BioAssay (EPA / NIEHS) come the findings set out here.

Activity calls are given as the source filed them. Rule for the calls: active = hit-call score of the fitted dose curve at least 0.9, where 1 is the maximum; inactive = score below 0.9.

Read-out in this test: Paternally Expressed 10 (PEG10), PEG10 (gene 23089)
Put plainly: LTEA_HepaRG_PEG10: Life Technologies and Expression Analysis (LTEA) Assay for Paternally Expressed 10 (PEG10) using HepaRG (AID 2283520).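 For AC50: PEG10 transcript by qRT-PCR normalised to ACTB GAPDH and POLR2A.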 To be noted: mRNA level, 48 h; actives raise or lower the signal. As for the experimental part: LTEA_HepaRG is a cell based, multiplexed-readout assay that uses HepaRG, a human liver cell line, with measurements taken at 48 hours after chemical dosing on a 96-well plate.LTEA_HepaRG_PEG10 is one of 102 assay component(s) measured in the LTEA HepaRG cell culture assay. It is a marker of Cell proliferation, survival, death.Data from the assay component LTEA_HepaRG_PEG10 was analyzed into 1 endpoint. This assay endpoint, LTEA_HepaRG_PEG10, was analyzed with bidirectional fitting relative to DMSO as the negative control and baseline of activity. Using a type of inducible reporter, measures of mRNA induction for gain or loss-of-signal activity can be used to understand regulation of transcription factor activity. To generalize the intended target to other relatable targets, this assay endpoint is annotated to the dna binding intended target family, where the subfamily is xenobiotic metabolism.
A total of 1060 chemcials from the ToxCast library were tested in eight-point concentration-response experiments. Cell culture and cytotoxicity assays were conducted at Thermo Fisher Scientific's Custom Services facility (Madison, WI). A single lot of human HepaRG cells (Thermo Fisher Scientific, Frederick, MD) was used for the cell culture experiments. 96-well format collagen type I coated plates of human HepaRG cells were prepared using established methods. Briefly, cryopreserved HepaRG cells were thawed, plated at a density of approximately 100,000 cells/well in HepaRG Thaw, Plate, and General Purpose media (HPRG770, Thermo Fisher Scientific), and incubated for 48 hours. 0.5% DMSO was selected as vehicle control to balance the requisite need of DMSO in HepaRG cultures to maintain differentiation (for example, baseline metabolism, proportions of hepatocytes vs. cholangiocytes), while enabling further hepatic receptor pathway activation (for example, PXR and CAR) in response to chemical exposure. 48 hours after plating, the culture medium was replaced with HepaRG Serum-Free Incudtion Media. Cells were exposed to each test chemical in duplicate and maintained in CO2 incubators for another 48 hours. Chemical plates were thawed to room temperature and 200x concentrations of treatment groups were prepared. 8-point conentration-reponse curves were made with the highest exposure at 100 uM, followed by half-log dilutions, all in 0.5% DMSO. Each test plate contained variouse controls, induction positive controls (1mM phenobarbital), cytotoxicity positive controls ([…] aflatoxin B1), vehicle controls (0.5% DMSO), and total lysis controls (0.5% DMSO). Cell morphology images were taken using an Essen IncuCyte FLR automated microscope, with six 96-well plates imaged in about 24 minutes. Images were captured and exported and JPEG files. Spent culture media was transfered to black-well plates for the LDH assay, and remaining media was sorted at -80 C for later use. Cells were treated with RLT buffer and frozen until shipped for gene expression analysis. Total RNA was isolated from the cell suspension in 75 uL of Buffer RLT (Qiagen, Germantown, MD 20874) by Quintiles/Expression Analysis (Durham, NC) using a custom isolation procedure. Total RNA from each plate well was transferred to a preamplification plate. Fluidigm's 96.96 Dynamic ArrayTM (Fluidigm, Amsterdam, the Netherlands) technology was used for gene expression analyses by quantitative reverse transcription polymerase chain reaction (qRT-PCR, performed by Quintiles/Expression Analysis, Durham, NC)89. Standard TaqManTM Assays (Applied Biosystems/ThermoFisher Scientific, Foster City, CA) were used to assess the expression of 93 genes selected based on their selectivity and sensitivity to important hepatic receptors known to be modulated by environmental chemicals; importance in human hepatocyte functionality; and hepatotoxicity. […]
Consider `O=C(CCCN1CCC(O)(c2ccc(Cl)cc2)CC1)c1ccc(F)cc1`, for which the call was inactive.

Broadly, the AC50 is the midpoint of the concentration-response curve, whichever way the signal moves. In the case of `CCCCc1oc2ccccc2c1C(=O)c1cc(I)c(OCCN(CC)CC)c(I)c1`, the AC50 was 22.6 µM (active).

In the case of `CCCCCCCCCCCCCCC`, the result was inactive.

`CN(C)CCOC(c1ccccc1)c1ccccc1`: the outcome was inactive.

As for `CCC(C)c1ccccc1O` (stereo unspecified), the compound was classed as inactive.

Take `CCCCC(CC)C(=O)O` (stereo unspecified): the call was inactive.

For `O=C(c1ccccc1)c1ccccc1`, the call was inactive.

For the compound `CS(=O)(=O)c1ccc([C@@H](CC2CCCC2)C(=O)Nc2cnccn2)cc1Cl`, the call was inactive.

On to `Cc1[nH]nc2c1N=C(c1ccccc1Cl)c1cc([N+](=O)[O-])ccc1N2`, for which the AC50 is 3.67 µM (active).

As to `CN(Cc1cnc2nc(N)nc(N)c2n1)c1ccc(C(=O)N[C@@H](CCC(=O)O)C(=O)O)cc1`, the call was inactive.

In the case of `OCC(CO)(CBr)CBr`, the compound was called inactive.

`N=C(N)c1ccc(OCCCCCOc2ccc(C(=N)N)cc2)cc1`: the AC50 was 26.6 µM (active).

For `CCCCC=O`, the call was inactive.

Turning to `O=C1NS(=O)(=O)c2ccccc21`, the call was inactive.

For the compound `CC(=O)Nc1ccc(O)cc1`, the compound was classed as inactive.

In the case of `CCCCCCCCCCCCOS(=O)(=O)O`, the compound was called inactive.
